Measured values from PubChem BioAssay AID624330 (Southern Research Specialized Biocontainment Screening …, 2012).
Out of some 340,000 compounds screened, about 2,100 (0.62%) were called active.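 Rule for the calls: active = first-screen hits whose inhibition reached a set limit at any dose in the follow-up dose series; inconclusive = inhibition above the set first-screen limit but never retested; inactive = the rest.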 The list is a sample of the results. Potency and affinity values are given separately.

Molecular target: Rac GTPase-activating protein 1 (Homo sapiens) (UniProt Q9H0H5)
Assay: MgcRacGAP GTPase-activating activity inhibitors, confirmation, biochemical, ADP Hunter fluorescence, primary and confirmatory (AID 624330);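 note: fluorescence reports GDP produced by GAP-driven GTP hydrolysis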
Conditions: MgcRacGAP-stimulated Rac1 GTP hydrolysis, at 30 µM, stronger effect = higher value, GST-tagged Rac1 F28L mutant substrate

Sequence of Rac GTPase-activating protein 1 (Homo sapiens) (Q9H0H5 whole entry, looked up): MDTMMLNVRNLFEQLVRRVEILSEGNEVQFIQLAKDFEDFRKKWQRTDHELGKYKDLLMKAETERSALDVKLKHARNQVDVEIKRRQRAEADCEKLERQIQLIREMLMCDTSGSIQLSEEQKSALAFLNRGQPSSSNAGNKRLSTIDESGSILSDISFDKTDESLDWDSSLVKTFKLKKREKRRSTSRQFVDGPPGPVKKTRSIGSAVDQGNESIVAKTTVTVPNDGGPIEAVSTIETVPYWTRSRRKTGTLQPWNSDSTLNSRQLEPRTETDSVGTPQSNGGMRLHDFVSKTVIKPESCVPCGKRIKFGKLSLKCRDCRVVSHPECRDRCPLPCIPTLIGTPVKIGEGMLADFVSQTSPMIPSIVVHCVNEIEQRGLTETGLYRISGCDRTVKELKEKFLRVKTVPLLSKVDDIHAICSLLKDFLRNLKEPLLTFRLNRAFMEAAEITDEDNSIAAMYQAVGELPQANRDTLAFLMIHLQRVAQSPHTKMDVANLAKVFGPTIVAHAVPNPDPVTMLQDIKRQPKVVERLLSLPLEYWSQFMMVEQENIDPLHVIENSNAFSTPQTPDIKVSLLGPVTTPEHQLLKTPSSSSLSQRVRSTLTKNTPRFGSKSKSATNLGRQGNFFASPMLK

inhibition, inactive:
Cc1cc(C)c2nc(NNC(=O)c3cc(=O)c4ccccc4o3)sc2c1 10.6%, Cc1ccc2sc(NNC(=O)c3cc(=O)c4ccccc4o3)nc2c1C 24.2%, Cc1cc(C)c(OCCCCN2CCNCC2)c(C)c1 8.89%, Cc1cc(OCCCN2CCCC2)ccc1Cl 7.71%, Cc1ccc(OCCCCN2CCCCC2)c(Br)c1 6.79%, Cc1ccc(C)c(OCCCN2CCCC2)c1 19.9%, Cc1ccc(C)c(OCCCN2CCNCC2)c1 7.95%, Cc1ccc(C)c(OCCCCN2CCNCC2)c1C 4.36%, Clc1ccc(OCCCN2CCCC2)cc1Cl -13.7%, Cc1ccc(C(C)C)c(OCCCCCN2CCOCC2)c1 7.81%, Cc1cc(C)n2c(SCC(=O)Nc3ccccc3C#N)nnc2n1 2.29%, COc1ccc(CCN2CCCn3c2nc2c3c(=O)[nH]c(=O)n2C)cc1OC 6.67%, CCC1(NC(C)=O)CC2CC1CC2NC(C)=O (configuration not stated) 1.95%, CCCC(C)NC(=O)COC(=O)c1ccccc1SCC(=O)NC(C)CCC (configuration not stated) 2.85%, Cc1ccc(P(=O)(O)c2ccc(C)cc2)cc1 8.6%, Cc1ccc(OCCN2CCCCCC2)c(C)c1 10.9%, Cc1ccc(OCCCCN2CCCCC2)c(C)c1 2.28%, Cc1ccccc1OCCOCCN1CCCCCC1 -5.57%, Cc1ccccc1OCCCN1CCCC1 26.5%, CC1CCCN(C(=O)C2CCN(Cc3ccc4c(c3)OCO4)CC2)C1 (configuration not stated) 5.33%, COc1ccc(C(=O)Nc2c(C(C)(C)C)nn(C)c2C(C)(C)C)cc1 10.2%, CCOC(=O)C1CCN(S(=O)(=O)c2ccc(Cl)cc2)CC1 4.24%, Cc1sc2nc(CSc3ccccc3)nc(N3CCN(C)CC3)c2c1C 7.15%, CCOC(=O)c1sc2nc(CSc3ccccc3)nc(N3CCC(C(N)=O)CC3)c2c1C -5.99%, CC/C(=N\O)c1ccc(OC)c(OC)c1 8.04%, C=CCOc1ccc(/C(CC)=N/O)cc1OC 3.46%, COc1cc(C(=O)C(=O)c2ccc(O)c(OC)c2)ccc1O 13.4%, COc1cc(C(=O)OCCN2CCCCC2)ccc1O 21.2%, COc1ccc(C(=O)Nc2ccc(Oc3nc(C)nc4sc(-c5ccccc5)cc34)cc2)cc1OC 2.99%, CC(C)(C)NC(=O)C(c1ccc(O)cc1)N(C(=O)CCC(=O)Nc1nccs1)c1cccc(F)c1 (configuration not stated) 8.98%, COc1cc(/C=N/N2CCCCC2)cc(OC)c1O 17.9%, COc1cc(/C=N/n2c(C)nnc2C)cc(OC)c1OC 3.62%, COc1cc(/C=N/n2c(-c3ccccc3)n[nH]c2=S)cc(OC)c1OC 14.2%, COc1ccc(/C=N/n2c(-c3cc(C)[nH]n3)n[nH]c2=S)cc1 21.4%, O=C(COc1ccc(Cl)cc1)Nc1ccc(C(=O)NCc2cccnc2)cc1 9.05%, COc1ccc(NC(=O)c2cccc3ccccc23)cc1OC -23.3%, O=C(O)CCS(=O)(=O)c1ccccc1Cl -0.02%, COc1cccc(N(CC(=O)N2CCN(C)CC2)S(=O)(=O)c2ccc(C)cc2)c1 -2.09%, Cc1ccc(S(=O)(=O)N2CCN(c3ccc(C(=O)N4CCOCC4)cc3[N+](=O)[O-])CC2)cc1 3.02%, CC(=O)Nc1nonc1NC(=O)CSc1ncn[nH]1 1.36%, CCOC(=O)C1C(=O)N(C(=O)c2ccc(OC)cc2)CC1c1ccccc1 (configuration not stated) 3.29%, O=C(C[C@@H]1C/C=C\C[C@H](NC(=O)OCC2c3ccccc3-c3ccccc32)C(=O)OC[C@H]2CCCN2C1=O)NCCO 5.33%, CC(C)/C=C(/C(=O)c1ccc(Cl)cc1Cl)n1cncn1 7.69%, O=C(N/N=C\c1cccnc1)c1ccc(Cl)cc1Cl 8.54%, CN(C)c1ccc(/C=C(/C(=O)c2ccc(Cl)cc2Cl)n2cncn2)cc1 3.83%, COc1ccc(/C=C(/C(=O)c2ccc(Cl)cc2Cl)n2cncn2)cc1 11.7%, CCN(CC(=O)NCc1cccs1)C(=O)c1cccc(S(=O)(=O)N2CC(C)OC(C)C2)c1 (configuration not stated) -2.83%, O=C(Cn1ncc2c1-c1ccccc1OC2)N1CCc2ccccc21 2.35%, CCCCOc1ccc(C(=O)N/C(=C/C=C/c2ccccc2)C(=O)NCCCO)cc1 12.1%, O=S1c2ccccc2Nc2ccccc21 18.2%, COC(=O)/C(C#N)=C1/C=Cc2ccccc2N1 -5.37%, O=C(Cn1cc(C(=O)C(F)(F)F)c2ccccc21)Nc1ccccc1F 13.4%, O=C(O)C1(C(=O)O)CCCC1 1.88%, NC[C@H]1O[C@H](O[C@H]2[C@H](O)[C@@H](O[C@H]3O[C@H](CO)[C@@H](O)[C@H](N)[C@H]3O)[C@H](N)C[C@@H]2N)[C@H](N)C[C@@H]1O 6.29%, O=C(CCCCO)CCCCCCCC[C@H]1N[C@H](CO)[C@H](O)[C@@H]1O[C@@H]1O[C@H](CO)[C@@H](O)[C@H](O)[C@H]1O 6.38%, Cc1ccc(S(=O)(=O)N2CCN(C(=O)c3ccc(N4CCCCC4)c([N+](=O)[O-])c3)CC2)cc1 6.99%, COCCCC1CCN(C(=O)C2CCC(=O)N(Cc3cccc(F)c3)C2)CC1 (configuration not stated) 7.1%, O=S(=O)(/C(=C/c1ccc(C(F)(F)F)cc1)c1nc2ccccc2[nH]1)c1ccccc1 4.87%, CN1CCc2c1nc1ccccc1c2N (tested in a mixture with another compound) 13.1%, Cc1cccc2c(N)c3c(nc12)CCCC3 (tested in a mixture with another compound) 16.8%, COc1ccc(CNC(=O)Cn2cc3c(n2)CCCCC3)cc1 7.34%, O=C1OC(c2ccccc2)=N/C1=C\N1CCCCC1 -1.27%, O=C1OC(c2ccccc2)=C/C1=C/N1CCCCC1 30.7%, CCN(C(=O)c1c(C)noc1C)c1c(N)n(Cc2ccccc2)c(=O)[nH]c1=O 5.68%, CCn1c(=O)c(C(=O)NCc2ccc(F)cc2)c(O)c2ccccc21 10.4%, CSc1ccc(C#N)cc1NC(=O)c1ccc(Cl)cc1Cl 7.34%, NC1=NC(=O)/C(=C\c2cccs2)S1 -1.57%, NC1=NC(=O)/C(=C/c2cccs2)S1 4.92%, CCCn1c(N)c(C(=O)CSc2nnc(-c3cccs3)n2C2CC2)c(=O)[nH]c1=O 1.21%, O=C(CCN1CCN(c2ccccc2)CC1)NNC(=O)c1ccccc1 10.2%, Cc1ccc(NS(=O)(=O)c2cc(N)ccc2Cl)c(C)c1 11.7%, CNS(=O)(=O)c1cc(N)ccc1C 5.24%, Cc1cc(C)cc(NC(=S)N2CCCC2)c1 4.82%, C/C(=N/Nc1ccnc2cc(Cl)ccc12)c1ccc(N)cc1 18.6%, C/C(=N/Nc1ccnc2cc(Cl)ccc12)c1ccc(O)cc1 18.6%, Clc1ccc(NNc2ccnc3cc(Cl)ccc23)cc1 6.46%, COc1ccc(N2CCN(c3ccnc4cc(Cl)ccc34)CC2)cc1 13.2%, CC(=O)c1ccc(N2CCN(c3ccnc4cc(Cl)ccc34)CC2)cc1 1.01%, Clc1ccc2c(N/N=C/c3ccc(Br)cc3)ccnc2c1 7.12%, CCOc1ccc(Nc2ccnc3cc(Cl)ccc23)cc1 6.93%, Oc1ccc(/C=N/Nc2ccnc3cc(Cl)ccc23)c(O)c1O 15.3%, CN(C)CCNC(=O)NC(=O)c1ccc(Cl)cc1 7.5%, CCOCCCNC(=S)Nc1ccc2nc3n(c(=O)c2c1)CCCCC3 -1.06%, CC(C)C(=O)N1CCN(CCN2C(=O)c3cccc4cccc(c34)C2=O)CC1 12.5%, COC(=O)c1c(C)[nH]c(C(=O)C(C)OC(=O)c2ccco2)c1C (configuration not stated) 5.7%, Cc1ccc(N(C(C)C(=O)Nc2ccccc2C(=O)N2CCOCC2)S(C)(=O)=O)cc1C (configuration not stated) 10.3%, O=C1c2ccccc2C(=O)c2[nH]c(=O)[nH]c21 8.15%, COCCNC(=S)NNc1ccc(Cl)c(C(=O)O)c1 7.21%, CCOC(=O)c1c(N2C(=O)Nc3ccccc3N2O)sc2c1CCCCC2 14.2%, CC1(C(=O)O)CCC(C(N)=O)C1(C)C (configuration not stated) 5.23%, O=C(O)C1OC2OC3(CCCCC3)OC2C2OC3(CCCCC3)OC12 (configuration not stated) -5.5%, CC(=O)Nc1ccc(NC(=O)C(=O)c2cn(CC(=O)N3CCCC3)c3ccccc23)cc1 4.85%, Cc1cc(C)n2ncc(C(=O)NCc3ccccc3)c2n1 0.67%, CN(C)S(=O)(=O)c1cccc(NC(=S)N/N=C/c2cccc(O)c2)c1 2.96%, COc1cc(/C=N/NC(=S)Nc2cccc(C(=O)O)c2)cc(OC)c1OC 7.41%, COc1ccc(/C=N/NC(=S)Nc2cccc(C(=O)O)c2)cc1OC -9.15%, COc1cc(/C=N/NC(=S)Nc2cccc(S(=O)(=O)N(C)C)c2)cc(OC)c1O -1.97%
